Reference: PubChem BioAssay AID1159580 (chemical genetic matrix, 2015)
In all, about 5,500 compounds went through this assay and about 2,000 (36%) were called active. Another 18% or so got no clear call; they are omitted. This is one part of the list. Unmarked numbers belong to inactive results. Cut-off read from the data, not from the text of the source: active = normalized growth mostly below about 0.91 (no sharp cut-off); inconclusive = no clear call, values can overlap the other calls; inactive = mostly above about 0.92.

Test: chemical genetic growth profiling, strain panel (AID 1159580);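 note: tested at 20 µM; growth read once vehicle control cultures reached saturation at 30 °C; 1 = growth at the plate median or of vehicle wells; lower values mean less growth of the strain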
Conditions: growth OD

## C#CC1(O)CCC2C3CCC4=CC(=O)CCC4(C)C3CCC21C (stereo unspecified)
S. cerevisiae deletion strains, locus YKL009W, strain mrt4, hits give low values
  normalized growth: 0.945
S. cerevisiae deletion strains, locus YKL068W, hits give low values
  normalized growth: 0.991
S. cerevisiae deletion strains, locus YKL085W, strain MDH1 (second series), hits give low values
  normalized growth: 0.99
S. cerevisiae deletion strains, locus YKL085W, strain MDH1, hits give low values
  normalized growth: 0.99
S. cerevisiae deletion strains, locus YKL160W, strain elf1, hits give low values
  normalized growth: 0.979
S. cerevisiae deletion strains, locus YKL190W, strain CNB1, hits give low values
  normalized growth: 0.997
S. cerevisiae deletion strains, locus YKR001C, strain vps1, hits give low values
  normalized growth: 0.99
S. cerevisiae deletion strains, locus YKR026C, strain gcn3, hits give low values
  normalized growth: 0.991
S. cerevisiae deletion strains, locus YKR091W, strain srl3, hits give low values
  normalized growth: 0.977
S. cerevisiae deletion strains, locus YLL001W, strain dnm1, hits give low values
  normalized growth: 1
S. cerevisiae deletion strains, locus YLL026W, hits give low values
  normalized growth: 0.986
S. cerevisiae deletion strains, locus YLL041C, strain sdh2, hits give low values
  normalized growth: 0.998
S. cerevisiae deletion strains, locus YLR027C, strain aat2, hits give low values
  normalized growth: 0.986
S. cerevisiae deletion strains, locus YLR039C, strain RIC1, hits give low values
  normalized growth: 1.31
S. cerevisiae deletion strains, locus YLR058C, strain SHM2, hits give low values
  normalized growth: 0.986
S. cerevisiae deletion strains, locus YLR102C, strain apc9, hits give low values
  normalized growth: 0.978
S. cerevisiae deletion strains, locus YLR113W, strain HOG1, hits give low values
  normalized growth: 1.03
S. cerevisiae deletion strains, locus YLR221C, strain rsa3, hits give low values
  normalized growth: 1
S. cerevisiae deletion strains, locus YLR258W, strain gsy2, hits give low values
  normalized growth: 0.983
S. cerevisiae deletion strains, locus YLR262C, strain YPT6 (second series), hits give low values
  normalized growth: 1.05
S. cerevisiae deletion strains, locus YLR262C, strain YPT6, hits give low values
  normalized growth: 1.2
S. cerevisiae deletion strains, locus YLR268W, strain sec22, hits give low values
  normalized growth: 0.987
S. cerevisiae deletion strains, locus YLR320W, strain mms22, hits give low values
  normalized growth: 0.997
S. cerevisiae deletion strains, locus YLR330W, strain CHS5, hits give low values
  normalized growth: 0.988
S. cerevisiae deletion strains, locus YLR342W, strain FKS1 (second series), hits give low values
  normalized growth: 0.909
S. cerevisiae deletion strains, locus YLR342W, strain FKS1, hits give low values
  normalized growth: 0.988
S. cerevisiae deletion strains, locus YLR357W, strain rsc2, hits give low values
  normalized growth: 1
S. cerevisiae deletion strains, locus YLR370C, strain arc18, hits give low values
  normalized growth: 0.975
S. cerevisiae deletion strains, locus YLR371W, strain rom2, hits give low values
  normalized growth: 0.987
S. cerevisiae deletion strains, locus YLR384C, strain iki3, hits give low values
  normalized growth: 0.99
S. cerevisiae deletion strains, locus YLR418C, strain cdc73, hits give low values
  normalized growth: 0.921
S. cerevisiae deletion strains, locus YML016C, strain PPZ1, hits give low values
  normalized growth: 0.989
S. cerevisiae deletion strains, locus YML032C, strain rad52, hits give low values
  normalized growth: 0.99
S. cerevisiae deletion strains, locus YML120C, strain ndi1, hits give low values
  normalized growth: 0.99
S. cerevisiae deletion strains, locus YML124C, strain tub3, hits give low values
  normalized growth: 0.991
S. cerevisiae deletion strains, locus YMR058W, strain fet3, hits give low values
  normalized growth: 0.948
S. cerevisiae deletion strains, locus YMR078C, strain ctf18, hits give low values
  normalized growth: 0.976
S. cerevisiae deletion strains, locus YMR125W, strain sto1, hits give low values
  normalized growth: 0.967
S. cerevisiae deletion strains, locus YMR129W, hits give low values
  normalized growth: 0.988
S. cerevisiae deletion strains, locus YMR205C, strain PFK2, hits give low values
  normalized growth: 0.991
S. cerevisiae deletion strains, locus YMR223W, strain ubp8, hits give low values
  normalized growth: 0.957
S. cerevisiae deletion strains, locus YMR231W, strain pep5, hits give low values
  normalized growth: 0.997
S. cerevisiae deletion strains, locus YMR263W, strain SAP30, hits give low values
  normalized growth: 1.01
S. cerevisiae deletion strains, locus YMR307W, strain GAS1, hits give low values
  normalized growth: 1.14
S. cerevisiae deletion strains, locus YNL067W, strain RPL9B, hits give low values
  normalized growth: 1.02
S. cerevisiae deletion strains, locus YNL071W, strain lat1, hits give low values
  normalized growth: 1
S. cerevisiae deletion strains, locus YNL153C, strain GIM3, hits give low values
  normalized growth: 1.04
S. cerevisiae deletion strains, locus YNL183C, strain NPR1, hits give low values
  normalized growth: 0.955
S. cerevisiae deletion strains, locus YNL209W, strain ssb2, hits give low values
  normalized growth: 0.988
S. cerevisiae deletion strains, locus YNL233W, strain BNI4, hits give low values
  normalized growth: 1.02
S. cerevisiae deletion strains, locus YNL248C, strain rpa49, hits give low values
  normalized growth: 0.987
S. cerevisiae deletion strains, locus YNL250W, strain rad50, hits give low values
  normalized growth: 0.978
S. cerevisiae deletion strains, locus YNL271C, strain bni1, hits give low values
  normalized growth: 0.979
S. cerevisiae deletion strains, locus YNL298W, strain CLA4, hits give low values
  normalized growth: 0.954
S. cerevisiae deletion strains, locus YNL307C, strain MCK1, hits give low values
  normalized growth: 0.906 (active)
S. cerevisiae deletion strains, locus YNL322C, strain KRE1 (second series), hits give low values
  normalized growth: 1
S. cerevisiae deletion strains, locus YNR049C, strain mso1, hits give low values
  normalized growth: 0.965
S. cerevisiae deletion strains, locus YNR052C, strain pop2, hits give low values
  normalized growth: 0.966
S. cerevisiae deletion strains, locus YOL147C, strain pex11, hits give low values
  normalized growth: 0.994
S. cerevisiae deletion strains, locus YOR001W, strain rrp6, hits give low values
  normalized growth: 0.998
S. cerevisiae deletion strains, locus YOR061W, strain CKA2, hits give low values
  normalized growth: 0.986
S. cerevisiae deletion strains, locus YOR069W, strain VPS5, hits give low values
  normalized growth: 0.981
S. cerevisiae deletion strains, locus YOR070C, strain gyp1, hits give low values
  normalized growth: 0.992
S. cerevisiae deletion strains, locus YOR080W, strain dia2, hits give low values
  normalized growth: 0.972
S. cerevisiae deletion strains, locus YOR083W, strain WHI5, hits give low values
  normalized growth: 0.948
S. cerevisiae deletion strains, locus YOR106W, strain vam3, hits give low values
  normalized growth: 0.965
S. cerevisiae deletion strains, locus YOR136W, strain idh2, hits give low values
  normalized growth: 0.977
S. cerevisiae deletion strains, locus YOR144C, strain elg1, hits give low values
  normalized growth: 0.975
S. cerevisiae deletion strains, locus YOR184W, strain ser1, hits give low values
  normalized growth: 0.87 (active)
S. cerevisiae deletion strains, locus YOR231W, strain MKK1, hits give low values
  normalized growth: 1.02
S. cerevisiae deletion strains, locus YOR265W, strain rbl2, hits give low values
  normalized growth: 0.988
S. cerevisiae deletion strains, locus YOR270C, strain vph1, hits give low values
  normalized growth: 0.727 (active)
S. cerevisiae deletion strains, locus YOR290C, strain snf2, hits give low values
  normalized growth: 0.974
S. cerevisiae deletion strains, locus YOR316C, strain cot1, hits give low values
  normalized growth: 0.979
S. cerevisiae deletion strains, locus YPL051W, strain arl3, hits give low values
  normalized growth: 1.01
S. cerevisiae deletion strains, locus YPL078C, strain atp4, hits give low values
  normalized growth: 0.987
S. cerevisiae deletion strains, locus YPL106C, strain sse1, hits give low values
  normalized growth: 0.985
S. cerevisiae deletion strains, locus YPL240C, strain hsp82, hits give low values
  normalized growth: 0.988
S. cerevisiae deletion strains, locus YPL241C, strain CIN2, hits give low values
  normalized growth: 0.99
S. cerevisiae deletion strains, locus YPL256C, strain CLN2, hits give low values
  normalized growth: 0.994
S. cerevisiae deletion strains, locus YPR119W, strain clb2, hits give low values
  normalized growth: 0.983
S. cerevisiae deletion strains, locus YPR141C, strain kar3, hits give low values
  normalized growth: 0.982
S. cerevisiae deletion strains, locus YPR163C, strain tif3, hits give low values
  normalized growth: 0.977
S. cerevisiae deletion strains, locus YPR167C, strain met16, hits give low values
  normalized growth: 0.97
S. cerevisiae deletion strains, strain wtn01, hits give low values
  normalized growth: 0.955
S. cerevisiae strains, strain wild type, hits give low values
  normalized growth: 0.99
